Measured values: PubChem BioAssay AID1159580 (chemical genetic matrix, 2015)
Values joined by “and” are separate entries in the source; they are usually repeats but may differ in a detail not shown here. Equal values may be shown once. Screen size: about 5,500 compounds; about 2,000 (36%) were called active. Inconclusive results (about 18%) are left out. No stated cut-off is given here; in the data, active means normalized growth mostly below about 0.91 (no sharp cut-off); inconclusive means no clear call, values can overlap the other calls; inactive means mostly above about 0.92. The list shows a part of the results.

Experiment: chemical genetic growth profiling, strain panel (AID 1159580);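 further: tested at 20 µM; growth read once vehicle control cultures reached saturation at 30 °C; 1 = growth at the plate median or of vehicle wells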
Details: S. cerevisiae deletion strains, growth OD

Measured: normalized growth

O=C(O)c1ccc(S(=O)(=O)N(Cl)Cl)cc1
inactive: locus YAL013W, strain DEP1, stronger effect = lower value 1 | locus YAL021C, strain ccr4, stronger effect = lower value 1 | locus YAL026C, strain drs2, stronger effect = lower value 0.962 | locus YAL030W, strain snc1, stronger effect = lower value 0.994 | locus YBL061C, strain skt5, stronger effect = lower value 0.975 | locus YBR009C, strain hhf1, stronger effect = lower value 0.925 | locus YBR021W, strain FUR4, stronger effect = lower value 0.987 | locus YBR023C, strain chs3, stronger effect = lower value 1 | locus YBR171W, strain sec66, stronger effect = lower value 0.969 | locus YBR229C, strain ROT2, stronger effect = lower value 1 | locus YBR231C, strain swc5, stronger effect = lower value 0.995 | locus YBR279W, strain paf1, stronger effect = lower value 0.992 | locus YCL011C, strain gbp2, stronger effect = lower value 0.977 | locus YCL016C, strain dcc1, stronger effect = lower value 1 | locus YCL029C, strain bik1, stronger effect = lower value 1.01 | locus YCL061C, strain MRC1, stronger effect = lower value 0.933 | locus YCL069W, strain vba3, stronger effect = lower value 0.988 | locus YCR088W, strain abp1, stronger effect = lower value 0.998 | locus YDL005C, strain med2, stronger effect = lower value 0.996 | locus YDL035C, strain GPR1, stronger effect = lower value 0.989 | locus YDL040C, strain nat1, stronger effect = lower value 0.992 | locus YDL074C, strain BRE1, stronger effect = lower value 0.98 | locus YDL101C, strain DUN1, stronger effect = lower value 1 | locus YDL185W, strain tfp1, stronger effect = lower value 1.01 | locus YDL192W, strain arf1, stronger effect = lower value 1.03 | locus YDR001C, strain nth1, stronger effect = lower value 0.978 | locus YDR069C, strain doa4, stronger effect = lower value 1.02 | locus YDR101C, strain arx1, stronger effect = lower value 1.02 | locus YDR137W, strain rgp1, stronger effect = lower value 1.01 | locus YDR150W, strain NUM1, stronger effect = lower value 1 | locus YDR159W, strain sac3, stronger effect = lower value 0.98 | locus YDR162C, strain NBP2, stronger effect = lower value 1 | locus YDR195W, strain ref2 0.996 | locus YDR297W, strain sur2, stronger effect = lower value 0.988 | locus YDR318W, strain mcm21, stronger effect = lower value 1.01 | locus YDR334W, strain swr1, stronger effect = lower value 0.97 | locus YDR335W, strain msn5, stronger effect = lower value 0.987 | locus YDR388W, stronger effect = lower value 1.02 | locus YDR392W, strain spt3, stronger effect = lower value 0.939 | locus YDR502C, strain sam2, stronger effect = lower value 1.04 | locus YEL003W, strain gim4, stronger effect = lower value 0.964 | locus YEL037C, strain rad23, stronger effect = lower value 0.962 | locus YEL061C, strain CIN8 (second series), stronger effect = lower value 0.975 | locus YEL061C, strain CIN8, stronger effect = lower value 1 | locus YER015W, strain faa2, stronger effect = lower value 1 | locus YER016W, strain bim1, stronger effect = lower value 0.997 | locus YER110C, stronger effect = lower value 1.03 | locus YER111C, strain swi4, stronger effect = lower value 0.982 | locus YER155C, strain BEM2 (second series), stronger effect = lower value 0.979 | locus YER155C, strain BEM2, stronger effect = lower value 0.992 | locus YER167W, strain BCK2, stronger effect = lower value 1 | locus YFR010W, strain ubp6, stronger effect = lower value 0.959 | locus YGL078C, strain dbp3, stronger effect = lower value 1.03 | locus YGL086W, strain mad1, stronger effect = lower value 0.991 | locus YGL167C, strain pmr1, stronger effect = lower value 0.973 | locus YGL173C, strain kem1, stronger effect = lower value 0.982 | locus YGL227W, strain vid30, stronger effect = lower value 0.996 | locus YGL240W, strain doc1, stronger effect = lower value 1.02 | locus YGL248W, strain PDE1, stronger effect = lower value 1 | locus YGL253W, strain hxk2, stronger effect = lower value 0.999 | locus YGR078C, strain PAC10, stronger effect = lower value 0.998 | locus YGR135W, strain pre9, stronger effect = lower value 1.01 | locus YGR252W, strain gcn5, stronger effect = lower value 0.971 | locus YHR013C, strain ard1, stronger effect = lower value 1.01 | locus YHR027C, strain rpn1, stronger effect = lower value 0.993 | locus YHR030C, strain SLT2, stronger effect = lower value 0.999 and 0.973 | locus YHR079C, strain IRE1 (second series), stronger effect = lower value 1.02 | locus YHR079C, strain IRE1, stronger effect = lower value 0.973 | locus YHR094C, strain hxt1, stronger effect = lower value 1.03 | locus YHR129C, strain ARP1, stronger effect = lower value 0.996 | locus YHR142W, strain chs7, stronger effect = lower value 0.971 | locus YHR200W, strain rpn10, stronger effect = lower value 1.03 | locus YIL066C, strain RNR3, stronger effect = lower value 1 | locus YIL073C, strain SPO22, stronger effect = lower value 1.03 | locus YIL125W, strain kgd1, stronger effect = lower value 1.01 | locus YIR030C, strain dcg1, stronger effect = lower value 1.03 | locus YJL092W, strain hpr5, stronger effect = lower value 0.987 | locus YJL095W, strain BCK1 (second series), stronger effect = lower value 0.991 | locus YJL095W, strain BCK1, stronger effect = lower value 1 and 0.969 | locus YJL115W, strain asf1, stronger effect = lower value 0.969 | locus YJL129C, strain trk1, stronger effect = lower value 0.996 | locus YJL134W, strain LCB3, stronger effect = lower value 1 | locus YJL154C, strain vps35, stronger effect = lower value 0.985 | locus YJL164C, strain tpk1, stronger effect = lower value 0.954 | locus YJL166W, strain qcr8, stronger effect = lower value 1.01 | locus YJL168C, strain set2, stronger effect = lower value 1.02 | locus YJL187C, strain SWE1 (second series), stronger effect = lower value 0.998 | locus YJL187C, strain SWE1, stronger effect = lower value 0.994 | locus YJR043C, strain POL32, stronger effect = lower value 0.982
